Drawing on PubChem BioAssay, this text covers inhibition and activation for 16 molecules.

SMILES strings stand for the structures. A number with no mark means an inactive call. Some of the results follow. Active and inactive are the calls of the source.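 Rule for the calls, unless noted: active = mean inhibition above about 50% in the one-dose retest (limit read from the data); inactive = the rest.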

Assay [1] is described as follows: lowers stimulated NF-kB luciferase signal in Jurkat – cell-based, luminescence, single concentration, T-cell NF-kB inhibitor project, confirmation (AID 435020;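 active = inhibition reaching about 45% at 4 µM in either replicate, limit read from the data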;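 note: plate controls were PMA/ionomycin stimulated DMSO wells for no effect and unstimulated DMSO wells for full effect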). As to conditions: PMA/ionomycin-induced, 16 h, at 4 µM, active compounds read high.
Assay [2] deals with Sentrin-specific protease 8 (Homo sapiens) (UniProt Q96LD8). The assay can be described thus: human SENP8 peptidase blockers, hit retest – biochemical, luminescence, single concentration, confirmation (AID 488912;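 active = mean inhibition across replicates above about 50%, limit read from the data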). As to conditions: Recombinant SENP8, Z-RLRGG-aminoluciferin luminescence, 60 min; at 12.5 µM; active compounds read high.
Sequence of Sentrin-specific protease 8 (Homo sapiens) (Q96LD8 whole entry, looked up, the tested form may be a part): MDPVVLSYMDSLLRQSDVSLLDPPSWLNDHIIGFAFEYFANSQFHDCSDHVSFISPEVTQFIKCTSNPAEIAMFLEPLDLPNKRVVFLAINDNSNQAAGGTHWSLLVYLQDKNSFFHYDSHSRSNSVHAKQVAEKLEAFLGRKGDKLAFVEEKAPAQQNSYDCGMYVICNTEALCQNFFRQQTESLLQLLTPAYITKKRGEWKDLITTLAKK
Assay [3] has as its target Sentrin-specific protease 6 (Homo sapiens) (UniProt Q9GZR1). Briefly: inhibition of human SENP6 catalytic domain – biochemical, luminescence, single concentration, confirmation (AID 488915). As to conditions: recombinant SENP6, Z-RLRGG-aminoluciferin luminescence; at 12.5 µM; active compounds read high.
For assay [4], the target named is Sentrin-specific protease 7 (Homo sapiens) (UniProt Q9BQF6). Briefly: human SENP7 peptidase blockers, hit retest – biochemical, luminescence, single concentration, confirmation (AID 488917). The settings on record: recombinant SENP7, Z-RLRGG-aminoluciferin luminescence, 40 min; at 12.5 µM; active compounds read high.
Sequence of Sentrin-specific protease 7 (Homo sapiens) (Q9BQF6 706-1050 limits assumed): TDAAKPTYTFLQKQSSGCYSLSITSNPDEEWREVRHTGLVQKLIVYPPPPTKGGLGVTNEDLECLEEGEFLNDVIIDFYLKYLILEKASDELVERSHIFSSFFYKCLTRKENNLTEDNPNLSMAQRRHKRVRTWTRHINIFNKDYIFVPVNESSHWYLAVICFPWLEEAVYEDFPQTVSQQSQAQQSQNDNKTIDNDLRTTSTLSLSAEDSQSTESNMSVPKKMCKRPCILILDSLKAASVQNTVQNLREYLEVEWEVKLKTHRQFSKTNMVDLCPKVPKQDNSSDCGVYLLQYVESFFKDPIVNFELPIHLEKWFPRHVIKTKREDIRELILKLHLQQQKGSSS
A further assay addresses Caspase-3 (Homo sapiens) (UniProt P42574). The assay can be described thus: human caspase-3 activity blockade, out-of-family – biochemical, single concentration, selectivity assay for SENP inhibitor project, confirmation (AID 488918;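 active = mean inhibition above about 50%, limit read from the data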;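 note: plate controls were enzyme with DMSO for no effect and wells without caspase-3 for full effect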). As to conditions: purified caspase-3, Z-DEVD-aminoluciferin luminescence, 60 min; at 12.5 µM; active compounds read high.
Assay [5] in a line: Ultra-Glo luciferase signal interference – biochemical, single concentration, SENP8 reaction pre-completed, artefact control for SENP inhibitor project, confirmation (AID 488919;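 active = mean inhibition above about 50% when retested at one dose, limit read from the data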;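 note: plate controls were DMSO wells with completed reaction for no effect and substrate without enzyme for full effect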). The settings on record: Pre-incubated SENP8/Z-RLRGG-aminoluciferin, luciferase luminescence interference; at 12.5 µM; active compounds read high.
A short description of assay [6]: PERK-eIF2a-CHOP pathway stimulators, retested – cell-based, CHO-CHOP luciferase reporter, single concentration, confirmation (AID 463112; in the data active = activation above about 33%;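 note: 0% = DMSO wells and 100% = tunicamycin 10 µg/mL wells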). As to conditions: CHO-CHOP cells, CHOP-luciferase reporter luminescence; at 10 µM; active compounds read high; percent of tunicamycin response, DMSO as zero. (In general: A reporter such as luciferase makes a cellular process visible.)

A short description of assay [7]: Brca1-Bard1 BiLC signal decrease – luminescence, single concentration, counter-screen for Mdm2/MdmX interaction inhibitor project, confirmation (AID 504668; call rule not given here). The settings on record: Brca1/Bard1 bimolecular luciferase complementation counterscreen, at 8 µM, active compounds read high. A general note: Counterscreens check selectivity or assay interference.
The target of assay [8] is Protein Mdm4 (Homo sapiens) + E3 ubiquitin-protein ligase Mdm2 (Homo sapiens) (UniProt O15151+Q00987). Briefly: human Mdm2/MdmX binding disruption – cell-based, luminescence, single concentration, set 2, confirmation (AID 504601;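 active = mean inhibition of the luminescence signal across two replicates at or above 26 percent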). The settings on record: SaOS-2 split-luciferase Mdm2/MdmX complementation, at 8 µM, active compounds read high.
Sequence of Protein Mdm4 (Homo sapiens) + E3 ubiquitin-protein ligase Mdm2 (Homo sapiens) (O15151 whole entry, looked up): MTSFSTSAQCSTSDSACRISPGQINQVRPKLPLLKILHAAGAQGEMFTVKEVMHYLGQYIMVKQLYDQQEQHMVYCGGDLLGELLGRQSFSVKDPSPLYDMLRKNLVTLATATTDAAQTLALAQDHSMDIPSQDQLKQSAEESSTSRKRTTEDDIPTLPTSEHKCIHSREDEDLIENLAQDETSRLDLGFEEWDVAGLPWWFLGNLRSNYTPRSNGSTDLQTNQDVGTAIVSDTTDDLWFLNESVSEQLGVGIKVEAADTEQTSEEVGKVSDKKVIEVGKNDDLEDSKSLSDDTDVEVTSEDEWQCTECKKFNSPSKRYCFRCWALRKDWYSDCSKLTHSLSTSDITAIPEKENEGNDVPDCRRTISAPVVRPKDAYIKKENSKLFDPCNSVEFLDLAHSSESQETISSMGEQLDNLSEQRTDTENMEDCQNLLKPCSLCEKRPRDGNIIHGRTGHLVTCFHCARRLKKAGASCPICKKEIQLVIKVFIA
Sequence of Protein Mdm4 (Homo sapiens) + E3 ubiquitin-protein ligase Mdm2 (Homo sapiens) (Q00987 whole entry, looked up): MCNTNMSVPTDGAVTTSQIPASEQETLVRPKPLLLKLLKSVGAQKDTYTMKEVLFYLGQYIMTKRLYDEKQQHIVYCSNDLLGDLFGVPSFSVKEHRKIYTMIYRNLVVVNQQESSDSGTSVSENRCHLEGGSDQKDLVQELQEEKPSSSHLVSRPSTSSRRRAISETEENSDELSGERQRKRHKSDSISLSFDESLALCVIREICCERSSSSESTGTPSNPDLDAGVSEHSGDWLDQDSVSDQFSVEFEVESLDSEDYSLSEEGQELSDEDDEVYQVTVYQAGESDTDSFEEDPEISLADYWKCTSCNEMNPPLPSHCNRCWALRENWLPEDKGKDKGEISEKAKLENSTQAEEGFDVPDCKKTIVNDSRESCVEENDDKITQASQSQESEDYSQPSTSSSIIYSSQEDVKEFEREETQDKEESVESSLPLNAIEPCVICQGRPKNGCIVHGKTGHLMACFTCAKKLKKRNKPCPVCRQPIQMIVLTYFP

Sequence of Sentrin-specific protease 6 (Homo sapiens) (Q9GZR1 628-1112 limits assumed): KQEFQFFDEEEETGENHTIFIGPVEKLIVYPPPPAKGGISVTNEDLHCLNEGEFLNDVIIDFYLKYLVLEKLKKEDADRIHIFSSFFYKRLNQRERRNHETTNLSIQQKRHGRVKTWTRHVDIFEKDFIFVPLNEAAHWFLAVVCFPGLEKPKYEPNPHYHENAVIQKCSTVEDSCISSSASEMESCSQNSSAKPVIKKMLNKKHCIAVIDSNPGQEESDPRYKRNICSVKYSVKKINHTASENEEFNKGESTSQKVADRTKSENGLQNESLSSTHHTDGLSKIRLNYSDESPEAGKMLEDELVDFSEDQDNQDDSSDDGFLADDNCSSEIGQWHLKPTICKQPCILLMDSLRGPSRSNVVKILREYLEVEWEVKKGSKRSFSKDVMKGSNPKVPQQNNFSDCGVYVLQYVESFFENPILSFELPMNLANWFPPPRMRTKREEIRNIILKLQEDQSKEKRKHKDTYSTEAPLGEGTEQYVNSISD
Sequence of Caspase-3 (Homo sapiens) (P42574 28-227 limits assumed): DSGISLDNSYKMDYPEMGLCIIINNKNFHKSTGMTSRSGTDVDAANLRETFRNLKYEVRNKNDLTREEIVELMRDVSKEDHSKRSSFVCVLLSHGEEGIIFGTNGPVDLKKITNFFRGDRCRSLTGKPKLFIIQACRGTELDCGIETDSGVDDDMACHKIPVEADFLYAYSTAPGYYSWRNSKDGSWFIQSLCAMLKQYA

For `Cc1ccc2cc3cc(C(=O)N4CCCCCC4)oc3nc2c1`, the inhibition is -90.9% in [1]; 41.9% in [2]; 47.9% in [3]; 79.7% (active) in assay [4]; 62.2% (active) in the assay with Caspase-3 (Homo sapiens); 47.7% in assay [5].

In the case of `C[C@@H]1C[C@@H]2O[C@H]2/C=C\C=C\C(=O)Cc2c(Cl)c(O)cc(O)c2C(=O)O1`, the inhibition in [1] is 96.4% (active); in [7], 33.8% (active). The activation in [6] was 134% (active).

Take `CCC(=O)Nc1ccc2nn(-c3ccc(F)cc3)nc2c1`: the inhibition in assay [1] is -119%; in [2] it was 18.1%; in assay [3], 38.2%; in assay [4], 46.4%; in the assay with Caspase-3 (Homo sapiens), 32.5%; in assay [5], 3.4%.

As for `Cn1c(-c2ccc(F)cc2)cc2onc(-c3ccccc3Cl)c2c1=O`, the inhibition in assay [1] is -96.3%.

`CC(C)c1ccc(NC(=O)NC2CCCCC2)cc1`: the inhibition in [1] was -175%.

Turning to `COc1cc(C(=O)NN(CCC#N)C2=NS(=O)(=O)c3ccccc32)cc(OC)c1OC`, the inhibition in assay [1] was -119%.

Take `O=C(c1cnn(-c2ccc(Cl)cc2)c1)c1ccccc1O`: the inhibition in assay [1] is -109%; in assay [2], 11.7%; in [3], 95.3% (active); in [4], 78.6% (active); with Caspase-3 (Homo sapiens), 73.5% (active); in [5], 56.5% (active).

Regarding `O=[N+]([O-])c1ccccc1S(=O)(=O)Nc1cccc2cccnc12`, the inhibition was 33.1% in assay [1] and 102% (active) in assay [8]. The activation in assay [6] was 656% (active).

Regarding `COc1ccc(N=C(C)c2sc3ccccc3c2O)cc1`, the inhibition in assay [1] is -7.85%; in assay [2] it was 16.5%; in assay [3] it was 19.5%; in [4], 14.7%; in the assay with Caspase-3 (Homo sapiens), 9.6%; in assay [5], -5.1%.

Turning to `O=C(NCCC1CCCCN1S(=O)(=O)c1cccs1)C(=O)Nc1ccc(F)cc1F` (stereo unspecified), in [1], the inhibition is -3.5%.

`Cc1ccc(N/C=C/C(=O)c2ccccc2)cc1C`: the inhibition is 3.3% in [1]; 34.5% in [2]; 73.8% (active) in [3]; 91.5% (active) in assay [4]; 78.6% (active) with Caspase-3 (Homo sapiens); 13.8% in assay [5].

Regarding `Fc1ccccc1/C=N/Nc1cc(N2CCCCC2)ncn1`, the inhibition in [1] is -109%; in assay [2], 17.6%; in assay [3], 16.9%; in assay [4] it was 16.6%; with Caspase-3 (Homo sapiens) it was 25.2%; in assay [5] it was 6.6%.

Regarding `COc1ccc(Nc2cc(C)nc(-n3nc(C)cc3C)n2)cc1`, the inhibition in assay [1] is 64.7% (active). In addition, the activation in assay [6] is 2.6%.

With `Cc1c(/C=N\NC(=O)c2cc3ccccc3o2)c2ccccc2n1C`, the inhibition in assay [1] is -0.3%.

Regarding `N#Cc1ccc(C2N=C(c3ccccc3)NO2)cc1` (stereo unspecified), the inhibition in [1] is -93.9%; in [2], 24.2%; in [3] it was 9.2%; in assay [4] it was 22.5%; in the assay with Caspase-3 (Homo sapiens) it was 13.1%; in assay [5] it was 2.1%.

Take `Cc1noc(C)c1/C=N/Nc1ccc2ccccc2n1`: the inhibition is -102% in assay [1]; -12.5% in assay [2]; -9% in assay [3]; 6.7% in assay [4]; 6.2% with Caspase-3 (Homo sapiens); -1.9% in assay [5].

One may read the inhibition as the change of the read-out against control, counted positive when it falls.
